In PubChem BioAssay AID2013 (Sanford-Burnham Center for Chemical Genomics, 2009):
Screen size: about 290,000 compounds; about 370 (0.13%) were called active.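 The calls were made as follows: active = spots per cell inhibited over 60%, with over 100 cells counted and total cytoplasm intensity under 500,000; inconclusive = wells with under 100 cells, flagged as likely toxic; inactive = the rest.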 The entries come from a sample that favours actives as a whole. Potency and affinity values are given separately.

Target: G-protein coupled receptor 55 (Homo sapiens) (UniProt Q9Y2T6)
Assay: GPR55 antagonists blocking LPI-driven arrestin recruitment, primary screen, imaging, U2OS, beta-arrestin-GFP, LPI agonist (AID 2013);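 also: U2OS cells stably carrying GPR55 and arrestin-GFP stimulated by 5 µM LPI near EC80; imaged beta-arrestin-GFP aggregate spots per cell after agonist stimulation; plate controls were LPI-stimulated DMSO wells for no effect and DMSO wells without LPI for full effect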
Conditions: U2OS GPR55 beta-arrestin-GFP translocation imaging, LPI antagonism; at 10 µM; stronger effect = higher value

Chain of G-protein coupled receptor 55 (Homo sapiens) (Q9Y2T6 whole entry, looked up): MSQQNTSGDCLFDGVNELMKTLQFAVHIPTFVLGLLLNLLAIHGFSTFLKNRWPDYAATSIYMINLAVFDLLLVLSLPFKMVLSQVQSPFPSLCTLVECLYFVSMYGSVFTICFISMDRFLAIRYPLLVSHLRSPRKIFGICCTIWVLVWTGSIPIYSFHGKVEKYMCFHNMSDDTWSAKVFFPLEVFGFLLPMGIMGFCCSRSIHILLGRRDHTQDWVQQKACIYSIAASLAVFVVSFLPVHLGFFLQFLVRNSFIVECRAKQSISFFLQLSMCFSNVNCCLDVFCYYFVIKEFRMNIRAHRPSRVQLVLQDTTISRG

inhibition, inactive:
COc1cc(-c2cc(C(=O)Nc3ccccc3N3CCOCC3)c3ccccc3n2)cc(OC)c1OC 17.1%, Cc1ccc(N2C(=O)CSC23C(=O)Nc2ccccc23)cc1 (stereo not given) 17.5%, CCOC(=O)C(C)(C)NS(=O)(=O)c1ccc(Cl)c([N+](=O)[O-])c1 6.3%, COCCNC(=O)C(OC(=O)CC1Sc2ccccc2NC1=O)c1ccncc1 (stereo not given) 1.2%, COc1ccc(C2c3c(ncn(Cc4ccco4)c3=N)Oc3ccc4ccccc4c32)cc1 (stereo not given) 27.8%, COc1ccc(C(=O)NC(C)Cc2cnccn2)cc1OC1CCN(C(C)C)CC1 (stereo not given) 18.7%, Fc1ccc(-c2csc(N3CCOCC3)n2)cc1 -10.5%, COCCNc1c2c(nc3c(-c4ccccc4)c(C)nn13)CCC2 -0.5%, Cc1ncsc1CCOC(=O)c1ccc(N2CCOCC2)c([N+](=O)[O-])c1 -11%, Cc1ccc(S(=O)(=O)N(C)c2ccc(C(=O)NCc3cccnc3)cc2)cc1 11.2%, O=C(NC(=S)Nc1ccccc1N1CCOCC1)c1ccc([N+](=O)[O-])cc1 5%, COc1cc(OC)c(-c2sc(Nc3ccccc3)n[n+]2-c2ccc(F)cc2)cc1OC -3%, COc1ccc(-c2c(-c3ccc(O)cc3O)n[nH]c2C)cc1OC 7%, Cc1cccn2c(=O)c3cc(C(=O)NCc4ccco4)c(=N)n(C4CCCCC4)c3nc12 50%, N=C1SCC(=O)N1c1ncc(Cc2ccccc2Cl)s1 38%, CC(C)NC(=O)CN(CCc1ccccc1)S(C)(=O)=O 18.2%, CCOc1ccc(Cl)cc1S(=O)(=O)N1CCC(C(=O)NCC2CCCO2)CC1 (stereo not given) -1.1%, Cc1cc(Nc2ccc(F)cc2F)n2ncnc2n1 -4.7%, COc1ccc(-c2cn[nH]c2-c2ccc(OCC(=O)NN)cc2O)cc1OC -2.6%, CCOc1ccccc1CNC(=O)CCCn1ncn2c(cc3occc32)c1=O -7.1%, Cc1c(C(=O)NCCN2CCCC(O)C2)oc2c(F)cccc12 (stereo not given) 26.6%, C1CN(c2nc(N3CCOCC3)nc(N3CCOCC3)n2)CCO1 8.7%, Cc1ccc(NC(=O)CN(C)C(=O)CCOc2cccc(C)c2)cc1 7.3%, CC(Nc1c([N+](=O)[O-])c(=O)oc2ccccc12)c1ccccc1 (stereo not given) 10.5%, CC(C)CCNC(=O)C1CC(=O)N(CCc2ccccc2)C1 (stereo not given) 3.2%, Cc1cc(C)cc(-c2nnc(SCC(=O)c3ccc4c(c3)OCCO4)o2)c1 -7.3%, CC1(C)CC(=O)C=C(NCC2CCCO2)C1 (stereo not given) 3.1%, CC(=O)Nc1ccc(S(=O)(=O)NNC(=O)C2CCCCC2)cc1 0.1%, O=C(O)Cc1cc(I)c(Oc2ccc(O)c(I)c2)c(I)c1 6.9%, O=[N+]([O-])c1c(Nc2ccccc2O)cc(Cl)c2nonc12 -4%, COc1ccc(C)cc1Nc1n[n+](-c2ccccc2)c(-c2ccc(SC)cc2)s1 4.4%, CCc1ccc(C(=O)NC(=S)Nc2ccc(N3CCOCC3)cc2)cc1 4.3%, CC1CC(N(C(=O)c2ccc(Cl)cc2)c2ccccc2)c2ccccc2N1C(=O)c1ccco1 (stereo not given) 10.9%, COc1ccc(-c2csc(Nc3ccc(S(N)(=O)=O)cc3)n2)cc1 4.6%, Cc1[nH]n(C(N)=S)c(=O)c1N=Nc1ccccc1C(F)(F)F 7.7%, Cc1cccc(N=Nc2c(C)[nH]n(C(N)=S)c2=O)c1C 10.8%, Cc1onc(-c2ccc(Cl)cc2Cl)c1C(=O)/C=C/N(C)C 3.5%, O=C(Nc1ccccc1Cl)Nc1ccccc1Cl 1.2%, CCSc1n[nH]c2nc3c(c(=O)n12)C1(CCCC1)Cc1ccccc1-3 10.3%, CCCCNC(=O)C(Sc1ccccc1)c1ccccc1 (stereo not given) -9.3%, Cc1ccc(-c2ccnc3cc(C)nn23)cc1 13.3%, CCCCOc1ccc(-c2nnn(CC(=O)NCCc3c[nH]c4ccccc34)n2)cc1 4%, COC(=O)c1ccc(N(CC(=O)NC2CCCCC2)C(=O)CNC(=O)c2ccco2)cc1 -3.6%, O=S(=O)(NC1CCCCC1Oc1ccccc1)c1ccc(Cl)cc1 (stereo not given) 12.4%, O=C(CN(C(=O)CCC(=O)Nc1nccs1)c1ccc(F)cc1)NCC1CCCO1 (stereo not given) 15%, COc1ccc2[nH]c3c(=O)n(/N=C/c4ccc(OC)c(CN5CCCC5)c4)c(C)nc3c2c1 11.7%, COc1ccc2oc(C(=O)OCC(=O)NC(C)c3ccccc3)c(C)c2c1 (stereo not given) -1.9%, CCS(=O)(=O)c1ccc(-c2csc(-c3ccccc3)n2)c(Cl)c1Cl 31.4%, CC(C)(C)n1nnnc1C(c1cccs1)N(Cc1cccnc1)Cc1ccco1 (stereo not given) 57.6%, COc1ccccc1NS(=O)(=O)c1cccc(NC(=S)NCCN2CCOCC2)c1 0.8%, C=CCN(C(=O)CNC(=O)c1ccco1)C(C(=O)NC1CCCCC1)c1ccccc1 (stereo not given) -5.9%, CCN(CC)c1ncnc2scc(C3COc4ccccc4O3)c12 (stereo not given) 31%, Cc1cccc2c1CC(C)(C)NC2=C(C#N)C#N 5%, CCCCn1c(N)c(N(CC(C)C)C(=O)C2CCN(C(=O)c3ccc(F)cc3)CC2)c(=O)[nH]c1=O -8.6%, Cc1cc(OCC(=O)Nc2ccc(CN3CCOCC3)cc2)c2c(C)c(C)c(=O)oc2c1 18.4%, CC(C)N1CCC(N2CCN(Cc3ccc(-c4ccc(Cl)cc4)o3)CC2CCO)CC1 (stereo not given) 0.6%

inhibition, active:
COc1ccc(C2c3c(oc4ccc(C)cc4c3=O)C(=O)N2c2cc(C)ccn2)cc1OC (stereo not given) 86.9%, CN(c1ccccc1)c1ccc(/C=c2\s/c(=C(/C#N)C(=O)C(C)(C)C)n(Cc3ccco3)c2=O)cc1 74%, O=[N+]([O-])c1c(Nc2ccc(O)cc2)cc(Cl)c2nonc12 90.4%, COc1cc(CNCCO)cc(Cl)c1OCc1ccc(Cl)cc1Cl 83.3%
